This passage reports binding signal results from article PMC7862700, “An all-to-all approach to the identification of sequence-specific readers for epigenetic DNA modifications on cytosine”.

Experiment in all cases: DAPPL (digital affinity profiling via proximity ligation, sequencing); 10 mM Tris-HCl pH 7.5, 50 mM NaCl, 1 mM DTT, 4% glycerol, room temperature, 30 min; GST-TFs on glutathione beads, 16-mer random dsDNA library, 0.1% formaldehyde crosslink after washing; high values mean tight binding
Holding throughout (settings): protein: recombinant; tags: N-terminal GST; dsDNA, one strand shown

One test concerns the target T1, FLI1 (Homo sapiens, UniProt Q01543 1-452).
T1 sequence: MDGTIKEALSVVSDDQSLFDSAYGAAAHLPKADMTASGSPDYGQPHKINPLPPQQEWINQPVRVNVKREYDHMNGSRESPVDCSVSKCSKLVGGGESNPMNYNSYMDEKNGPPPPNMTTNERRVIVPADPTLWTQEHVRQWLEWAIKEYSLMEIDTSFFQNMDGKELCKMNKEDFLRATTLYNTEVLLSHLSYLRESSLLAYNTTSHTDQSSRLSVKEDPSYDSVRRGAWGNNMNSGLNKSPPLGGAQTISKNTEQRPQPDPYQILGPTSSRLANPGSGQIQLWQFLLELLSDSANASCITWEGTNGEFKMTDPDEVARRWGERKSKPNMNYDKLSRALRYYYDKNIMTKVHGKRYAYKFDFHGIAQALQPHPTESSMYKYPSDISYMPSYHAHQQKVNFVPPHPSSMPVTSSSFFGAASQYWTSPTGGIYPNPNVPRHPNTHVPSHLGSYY
The procedure, abridged:
(§1)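 After expression in yeast as GST fusions, human transcription factors were bound to glutathione beads, DNA-barcoded and mixed with a tag-only sample. The pools were incubated with 200 nmole of a 16-mer random double-stranded DNA library in Tris/NaCl/DTT/glycerol buffer (30 min, room temperature), washed and crosslinked with 0.1% formaldehyde. Proximity ligation with BsaI/T4 ligase ran for 1 h at 37 °C, before PCR amplification and sequencing on an Illumina NextSeq500. Binding signal is a hexamer's read frequency for a factor divided by its frequency for the tag-only sample.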

The target of another test is T2, ELK1 (Homo sapiens, UniProt P19419 1-428).
T2 sequence: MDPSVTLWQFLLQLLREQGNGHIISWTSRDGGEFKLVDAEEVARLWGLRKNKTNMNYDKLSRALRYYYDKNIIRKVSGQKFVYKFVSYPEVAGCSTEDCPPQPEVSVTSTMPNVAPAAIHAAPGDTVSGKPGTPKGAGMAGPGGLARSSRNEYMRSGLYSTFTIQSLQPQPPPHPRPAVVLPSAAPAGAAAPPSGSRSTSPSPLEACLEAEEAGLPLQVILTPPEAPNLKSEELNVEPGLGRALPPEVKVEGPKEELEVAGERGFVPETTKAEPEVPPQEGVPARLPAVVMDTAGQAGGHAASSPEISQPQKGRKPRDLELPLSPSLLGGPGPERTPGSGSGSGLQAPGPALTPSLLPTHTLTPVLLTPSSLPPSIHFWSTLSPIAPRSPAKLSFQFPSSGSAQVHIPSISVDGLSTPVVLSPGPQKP
The procedure, abridged: as §1

A further test has as its target T3, GABPA (Homo sapiens, UniProt Q06546 1-454).
T3 sequence: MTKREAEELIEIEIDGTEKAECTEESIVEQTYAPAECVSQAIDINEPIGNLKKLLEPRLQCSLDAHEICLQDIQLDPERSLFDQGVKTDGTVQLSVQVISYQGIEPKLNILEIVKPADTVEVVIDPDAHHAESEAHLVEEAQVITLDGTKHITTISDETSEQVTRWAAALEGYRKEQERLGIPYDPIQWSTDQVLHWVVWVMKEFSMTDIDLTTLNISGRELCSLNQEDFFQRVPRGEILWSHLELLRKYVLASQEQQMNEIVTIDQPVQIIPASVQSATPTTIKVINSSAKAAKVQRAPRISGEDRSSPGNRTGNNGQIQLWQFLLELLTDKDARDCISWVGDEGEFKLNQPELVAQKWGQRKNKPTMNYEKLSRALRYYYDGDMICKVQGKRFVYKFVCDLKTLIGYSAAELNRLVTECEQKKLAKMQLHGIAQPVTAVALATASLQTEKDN
The method, boiled down: as §1

The target in the next test is T4, ERG (Homo sapiens, UniProt P11308 1-479).
T4 sequence: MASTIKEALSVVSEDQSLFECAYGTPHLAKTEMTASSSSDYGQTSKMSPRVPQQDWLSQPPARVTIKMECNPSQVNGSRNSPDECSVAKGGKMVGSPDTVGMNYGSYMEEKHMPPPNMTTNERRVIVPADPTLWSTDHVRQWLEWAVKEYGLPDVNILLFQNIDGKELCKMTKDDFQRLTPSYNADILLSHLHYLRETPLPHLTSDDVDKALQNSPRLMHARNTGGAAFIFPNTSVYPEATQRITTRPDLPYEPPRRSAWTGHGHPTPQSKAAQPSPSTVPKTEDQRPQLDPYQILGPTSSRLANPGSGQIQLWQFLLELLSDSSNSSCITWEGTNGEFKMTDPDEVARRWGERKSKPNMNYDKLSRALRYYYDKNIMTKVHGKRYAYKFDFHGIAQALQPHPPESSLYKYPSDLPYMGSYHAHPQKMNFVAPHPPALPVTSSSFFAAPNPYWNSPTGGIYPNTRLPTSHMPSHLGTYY
The procedure, abridged:
as §1

The target of a further test is ELF1 (Homo sapiens, UniProt P32519 1-619). The method, boiled down: as §1
In another test the target is T5, EHF (Homo sapiens, UniProt Q9NZC4 1-300).
T5 sequence: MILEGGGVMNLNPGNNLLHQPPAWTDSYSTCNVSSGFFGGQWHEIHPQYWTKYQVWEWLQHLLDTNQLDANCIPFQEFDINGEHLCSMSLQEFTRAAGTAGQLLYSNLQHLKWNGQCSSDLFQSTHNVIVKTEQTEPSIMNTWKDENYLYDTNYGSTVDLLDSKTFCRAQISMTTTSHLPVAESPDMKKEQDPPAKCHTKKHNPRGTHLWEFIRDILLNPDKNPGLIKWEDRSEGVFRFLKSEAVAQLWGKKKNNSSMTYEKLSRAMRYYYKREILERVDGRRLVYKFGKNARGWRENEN
The procedure, abridged:
as §1

A further test addresses SPIB (Homo sapiens, UniProt Q01892 1-262). The method, boiled down: as §1
Another test addresses T6, ELK3 (Homo sapiens, UniProt P41970 1-407).
T6 sequence: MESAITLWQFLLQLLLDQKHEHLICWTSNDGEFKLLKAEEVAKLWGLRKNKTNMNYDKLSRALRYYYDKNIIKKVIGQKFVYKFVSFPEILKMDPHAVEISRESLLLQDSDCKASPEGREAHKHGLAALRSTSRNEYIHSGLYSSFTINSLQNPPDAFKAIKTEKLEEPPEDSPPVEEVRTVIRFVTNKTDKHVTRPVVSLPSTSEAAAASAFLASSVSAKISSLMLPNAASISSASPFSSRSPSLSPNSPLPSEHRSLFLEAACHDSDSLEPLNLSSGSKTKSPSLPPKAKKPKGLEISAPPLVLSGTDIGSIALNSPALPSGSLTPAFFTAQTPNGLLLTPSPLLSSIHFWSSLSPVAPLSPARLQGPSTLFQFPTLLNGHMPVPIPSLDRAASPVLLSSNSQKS
The procedure, abridged:
as §1

The target in the next test is T7, FEV (Homo sapiens, UniProt Q99581 1-238).
T7 sequence: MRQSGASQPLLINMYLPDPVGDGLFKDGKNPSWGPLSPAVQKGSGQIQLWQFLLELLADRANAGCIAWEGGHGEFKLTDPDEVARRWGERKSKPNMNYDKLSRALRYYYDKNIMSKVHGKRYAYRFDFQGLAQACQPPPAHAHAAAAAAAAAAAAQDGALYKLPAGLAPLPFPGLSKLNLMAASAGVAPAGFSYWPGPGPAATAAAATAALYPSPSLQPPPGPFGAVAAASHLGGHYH
The method, boiled down:
as §1

Another test concerns the target ETV5 (Homo sapiens, UniProt P41161 1-510). The method, boiled down:
as §1

A further test concerns the target T8, SPIC (Homo sapiens, UniProt Q8N5J4 1-248).
T8 sequence: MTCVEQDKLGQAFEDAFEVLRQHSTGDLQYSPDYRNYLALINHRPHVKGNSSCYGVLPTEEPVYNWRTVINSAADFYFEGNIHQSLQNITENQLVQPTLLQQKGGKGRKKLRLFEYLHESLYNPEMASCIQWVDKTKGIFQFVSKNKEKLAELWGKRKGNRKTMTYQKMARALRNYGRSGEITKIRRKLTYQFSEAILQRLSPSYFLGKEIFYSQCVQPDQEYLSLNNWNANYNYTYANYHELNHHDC
The procedure, abridged:
as §1

For another test, the target named is ELF4 (Homo sapiens, UniProt Q99607 1-663). The method, boiled down:
as §1

The next test deals with ETV1 (Homo sapiens, UniProt P50549 1-477). The procedure, abridged: as §1
For another test, the target named is T9, ERF (Homo sapiens, UniProt P50548 1-548).
T9 sequence: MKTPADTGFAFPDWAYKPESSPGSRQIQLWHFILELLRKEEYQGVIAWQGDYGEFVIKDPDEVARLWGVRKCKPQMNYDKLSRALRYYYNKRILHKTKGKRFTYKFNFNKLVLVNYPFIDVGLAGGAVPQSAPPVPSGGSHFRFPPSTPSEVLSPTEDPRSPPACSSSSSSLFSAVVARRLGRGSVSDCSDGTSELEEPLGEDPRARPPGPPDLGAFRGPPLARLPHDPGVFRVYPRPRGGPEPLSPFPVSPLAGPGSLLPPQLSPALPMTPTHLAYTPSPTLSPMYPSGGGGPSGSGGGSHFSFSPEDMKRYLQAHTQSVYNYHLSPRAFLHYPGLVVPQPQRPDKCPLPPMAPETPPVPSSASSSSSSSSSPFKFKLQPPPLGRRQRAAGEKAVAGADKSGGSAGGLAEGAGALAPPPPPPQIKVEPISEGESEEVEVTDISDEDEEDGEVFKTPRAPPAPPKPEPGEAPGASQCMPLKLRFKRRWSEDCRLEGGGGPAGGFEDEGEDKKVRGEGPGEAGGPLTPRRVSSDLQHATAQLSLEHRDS
The procedure, abridged:
as §1

A further test deals with T10, ETV3L (Homo sapiens, UniProt Q6ZN32 1-361).
T10 sequence: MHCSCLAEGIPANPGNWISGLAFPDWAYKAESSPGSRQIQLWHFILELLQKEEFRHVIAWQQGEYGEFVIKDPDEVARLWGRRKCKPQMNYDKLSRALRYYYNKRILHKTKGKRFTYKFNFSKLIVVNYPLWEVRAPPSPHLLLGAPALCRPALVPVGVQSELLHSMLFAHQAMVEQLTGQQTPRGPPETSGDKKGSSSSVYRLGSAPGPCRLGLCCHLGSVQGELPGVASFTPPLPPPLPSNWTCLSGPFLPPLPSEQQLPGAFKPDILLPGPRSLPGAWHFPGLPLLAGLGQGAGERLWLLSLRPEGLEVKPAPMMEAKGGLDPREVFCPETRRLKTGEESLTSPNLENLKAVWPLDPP
The method, boiled down: as §1

The next test concerns the target T11, ETS2 (Homo sapiens, UniProt P15036 1-469).
T11 sequence: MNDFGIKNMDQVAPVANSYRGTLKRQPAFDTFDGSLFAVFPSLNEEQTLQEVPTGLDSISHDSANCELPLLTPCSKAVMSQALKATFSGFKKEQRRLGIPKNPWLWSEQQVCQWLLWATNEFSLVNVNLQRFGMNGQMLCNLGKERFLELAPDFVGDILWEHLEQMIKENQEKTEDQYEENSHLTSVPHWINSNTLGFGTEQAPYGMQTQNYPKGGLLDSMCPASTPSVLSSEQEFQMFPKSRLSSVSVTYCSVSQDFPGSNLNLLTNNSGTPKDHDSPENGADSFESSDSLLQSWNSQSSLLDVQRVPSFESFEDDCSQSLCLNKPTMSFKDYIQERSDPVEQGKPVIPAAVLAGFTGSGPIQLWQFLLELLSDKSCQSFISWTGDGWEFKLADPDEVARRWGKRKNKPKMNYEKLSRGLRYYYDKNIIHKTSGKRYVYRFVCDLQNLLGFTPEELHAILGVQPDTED
The method, boiled down: as §1

The next test deals with T12, ELF5 (Homo sapiens, UniProt Q9UKW6-2 1-255).
T12 sequence: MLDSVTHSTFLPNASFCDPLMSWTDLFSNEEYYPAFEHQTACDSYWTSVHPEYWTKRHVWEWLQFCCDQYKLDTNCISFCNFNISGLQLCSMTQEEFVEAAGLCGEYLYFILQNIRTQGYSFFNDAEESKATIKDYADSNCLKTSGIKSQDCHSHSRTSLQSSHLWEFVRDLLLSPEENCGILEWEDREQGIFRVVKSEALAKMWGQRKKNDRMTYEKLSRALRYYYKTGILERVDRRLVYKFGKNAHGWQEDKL
The procedure, abridged: as §1

Another test concerns the target T13, ETV3 (Homo sapiens, UniProt P41162-2 1-143).
T13 sequence: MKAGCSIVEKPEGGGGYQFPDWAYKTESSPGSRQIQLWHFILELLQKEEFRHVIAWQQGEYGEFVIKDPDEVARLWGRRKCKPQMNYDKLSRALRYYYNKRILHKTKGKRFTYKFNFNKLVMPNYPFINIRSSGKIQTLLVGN
The method, boiled down: as §1

Sequence of ELF4 (Q99607 whole entry): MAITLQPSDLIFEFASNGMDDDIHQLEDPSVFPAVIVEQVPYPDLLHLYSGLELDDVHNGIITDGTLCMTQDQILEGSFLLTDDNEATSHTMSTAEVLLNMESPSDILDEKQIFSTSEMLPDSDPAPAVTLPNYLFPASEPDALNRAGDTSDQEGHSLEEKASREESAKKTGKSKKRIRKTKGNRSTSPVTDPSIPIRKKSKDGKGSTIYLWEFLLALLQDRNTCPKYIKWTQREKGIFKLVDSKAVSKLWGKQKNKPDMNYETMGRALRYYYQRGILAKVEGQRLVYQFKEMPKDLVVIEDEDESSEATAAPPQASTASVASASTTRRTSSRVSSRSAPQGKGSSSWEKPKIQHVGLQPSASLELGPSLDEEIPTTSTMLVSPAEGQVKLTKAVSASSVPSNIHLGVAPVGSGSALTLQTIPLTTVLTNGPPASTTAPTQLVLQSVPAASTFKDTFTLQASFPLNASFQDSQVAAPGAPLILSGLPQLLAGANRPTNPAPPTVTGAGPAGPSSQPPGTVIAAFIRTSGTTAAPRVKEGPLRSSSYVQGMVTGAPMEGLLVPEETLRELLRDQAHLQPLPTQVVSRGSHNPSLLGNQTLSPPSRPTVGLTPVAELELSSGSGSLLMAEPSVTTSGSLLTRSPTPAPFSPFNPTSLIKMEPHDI
Sequence of ETV1 (P50549 whole entry): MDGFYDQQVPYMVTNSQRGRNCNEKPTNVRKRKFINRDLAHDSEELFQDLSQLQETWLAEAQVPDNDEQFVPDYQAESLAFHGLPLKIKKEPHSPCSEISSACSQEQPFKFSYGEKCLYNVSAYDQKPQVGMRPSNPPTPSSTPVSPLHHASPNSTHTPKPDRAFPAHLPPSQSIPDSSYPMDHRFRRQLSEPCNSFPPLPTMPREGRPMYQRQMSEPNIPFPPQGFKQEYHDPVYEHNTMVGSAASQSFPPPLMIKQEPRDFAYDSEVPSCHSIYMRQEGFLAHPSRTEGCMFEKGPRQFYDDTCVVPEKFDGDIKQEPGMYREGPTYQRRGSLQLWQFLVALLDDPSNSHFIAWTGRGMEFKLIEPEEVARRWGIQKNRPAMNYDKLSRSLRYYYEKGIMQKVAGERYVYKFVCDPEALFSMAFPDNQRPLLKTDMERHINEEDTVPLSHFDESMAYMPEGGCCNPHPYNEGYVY
Sequence of ELF1 (P32519 whole entry): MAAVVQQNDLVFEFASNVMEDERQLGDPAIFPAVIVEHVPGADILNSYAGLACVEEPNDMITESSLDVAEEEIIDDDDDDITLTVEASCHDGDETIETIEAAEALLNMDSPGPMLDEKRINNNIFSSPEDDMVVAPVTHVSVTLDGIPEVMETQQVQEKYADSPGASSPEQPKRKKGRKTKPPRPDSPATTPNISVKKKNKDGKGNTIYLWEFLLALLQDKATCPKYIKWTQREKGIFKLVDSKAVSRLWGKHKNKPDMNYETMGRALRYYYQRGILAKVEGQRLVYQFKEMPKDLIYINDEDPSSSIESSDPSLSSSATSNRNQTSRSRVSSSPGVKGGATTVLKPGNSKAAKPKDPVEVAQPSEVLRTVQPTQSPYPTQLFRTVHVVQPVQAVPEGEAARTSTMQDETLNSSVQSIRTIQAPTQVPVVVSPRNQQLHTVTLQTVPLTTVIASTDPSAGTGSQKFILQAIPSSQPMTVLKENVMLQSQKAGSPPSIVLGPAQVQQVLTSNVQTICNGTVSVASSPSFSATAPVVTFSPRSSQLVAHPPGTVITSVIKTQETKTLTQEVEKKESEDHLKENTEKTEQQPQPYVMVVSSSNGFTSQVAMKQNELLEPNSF
Sequence of ETV5 (P41161 whole entry): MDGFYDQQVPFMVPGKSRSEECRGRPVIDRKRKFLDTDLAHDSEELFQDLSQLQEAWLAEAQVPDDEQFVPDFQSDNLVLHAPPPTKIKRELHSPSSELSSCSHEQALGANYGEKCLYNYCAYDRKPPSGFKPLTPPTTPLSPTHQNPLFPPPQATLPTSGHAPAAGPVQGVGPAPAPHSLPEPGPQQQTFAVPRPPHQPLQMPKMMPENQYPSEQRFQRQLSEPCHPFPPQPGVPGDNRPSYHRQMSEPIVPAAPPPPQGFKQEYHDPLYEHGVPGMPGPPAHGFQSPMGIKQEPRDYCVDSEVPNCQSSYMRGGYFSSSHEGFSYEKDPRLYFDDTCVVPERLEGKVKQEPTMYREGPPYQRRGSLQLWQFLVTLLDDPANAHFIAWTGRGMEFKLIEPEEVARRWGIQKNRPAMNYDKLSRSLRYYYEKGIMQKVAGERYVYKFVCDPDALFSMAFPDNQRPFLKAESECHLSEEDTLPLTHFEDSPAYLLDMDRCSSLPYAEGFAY
Sequence of SPIB (Q01892 whole entry): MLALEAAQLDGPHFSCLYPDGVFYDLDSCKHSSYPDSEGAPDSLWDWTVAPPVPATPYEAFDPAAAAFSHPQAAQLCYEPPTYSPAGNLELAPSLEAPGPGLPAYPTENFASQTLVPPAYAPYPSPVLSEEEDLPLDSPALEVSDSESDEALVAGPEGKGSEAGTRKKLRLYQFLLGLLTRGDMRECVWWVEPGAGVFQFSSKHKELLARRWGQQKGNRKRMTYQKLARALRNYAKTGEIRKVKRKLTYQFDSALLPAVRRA

For TCAACA, the binding signal is 1.06 fold enrichment (6-mer frequency, TF over GST control) in the test with FLI1; 1.13 fold enrichment (6-mer frequency, TF over GST control) with ELK1; 1.11 fold enrichment (6-mer frequency, TF over GST control) in the test with GABPA; 1.04 fold enrichment (6-mer frequency, TF over GST control) in the test with ERG; 1.03 fold enrichment (6-mer frequency, TF over GST control) in the test with ELF1; 1.05 fold enrichment (6-mer frequency, TF over GST control) with EHF. Moreover, the binding signal in the test with SPIB was 1.01 fold enrichment (6-mer frequency, TF over GST control); in the test with ELK3, 1.06 fold enrichment (6-mer frequency, TF over GST control); in the test with FEV, 1.05 fold enrichment (6-mer frequency, TF over GST control); in the test with ETV5, 1.04 fold enrichment (6-mer frequency, TF over GST control); with SPIC, 1.05 fold enrichment (6-mer frequency, TF over GST control); with ELF4, 1.07 fold enrichment (6-mer frequency, TF over GST control). Besides, the binding signal with ETV1 was 1.06 fold enrichment (6-mer frequency, TF over GST control); with ERF, 1.03 fold enrichment (6-mer frequency, TF over GST control); with ETV3L, 1.09 fold enrichment (6-mer frequency, TF over GST control); with ETS2 it was 1.07 fold enrichment (6-mer frequency, TF over GST control); with ELF5, 1 fold enrichment (6-mer frequency, TF over GST control); with ETV3 it was 1.08 fold enrichment (6-mer frequency, TF over GST control).
